These results are taken from PubChem BioAssay AID1347422 (Sanford-Burnham Center for Chemical Genomics, 2020).

In all, about 1,000 compounds were measured (“thermal shift dTm”: median about 0.19, highest 2% from about 1.7 on). Shown is part of a subset that was picked to be rich in the highest values. The source made the active and inactive calls.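 The calls were made as follows: active = mean rise in melting temperature of at least 1 degC over same-plate control wells; inactive = below that, where a call was filed.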

Chain of Sulfhydryl oxidase 1 (Homo sapiens) (O00391 whole entry, looked up): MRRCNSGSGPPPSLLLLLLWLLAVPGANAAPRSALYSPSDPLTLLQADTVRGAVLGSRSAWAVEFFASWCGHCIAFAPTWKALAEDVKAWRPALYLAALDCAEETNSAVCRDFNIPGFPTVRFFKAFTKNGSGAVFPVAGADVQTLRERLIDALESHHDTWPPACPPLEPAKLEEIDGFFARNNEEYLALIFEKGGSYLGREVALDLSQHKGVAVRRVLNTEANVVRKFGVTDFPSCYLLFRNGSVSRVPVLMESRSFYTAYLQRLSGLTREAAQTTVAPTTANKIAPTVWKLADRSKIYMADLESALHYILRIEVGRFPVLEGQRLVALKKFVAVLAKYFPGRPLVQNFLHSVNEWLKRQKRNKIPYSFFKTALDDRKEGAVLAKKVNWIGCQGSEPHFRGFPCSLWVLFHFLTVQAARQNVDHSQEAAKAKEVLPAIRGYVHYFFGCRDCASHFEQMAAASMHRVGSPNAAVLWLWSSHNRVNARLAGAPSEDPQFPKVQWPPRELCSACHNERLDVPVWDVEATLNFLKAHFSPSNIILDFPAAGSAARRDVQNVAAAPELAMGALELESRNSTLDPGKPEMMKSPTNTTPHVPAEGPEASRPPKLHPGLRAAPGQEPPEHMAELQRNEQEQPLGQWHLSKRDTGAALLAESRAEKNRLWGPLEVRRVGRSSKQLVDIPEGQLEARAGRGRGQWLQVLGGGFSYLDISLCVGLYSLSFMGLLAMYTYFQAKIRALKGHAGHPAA

This assay concerns the target Sulfhydryl oxidase 1 (Homo sapiens) (UniProt O00391). The assay is described as follows: ligand-induced melting shift of human QSOX1 – biophysical, protein thermal shift, single concentration, QSOX1 inhibitor project, confirmation (AID 1347422).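 Also: dTm is compound Tm minus mean Tm of DMSO-only wells on that plate.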 To be noted: recombinant hQSOX1 thermal shift, Sypro Orange, at 25 µM, stronger effect = higher value.
With `FC(F)(F)c1ccccc1NC(=S)Nc1ccc(OCc2ccccc2)cc1`, the thermal shift dTm amounted to 0.68 °C.

With `O=C(NCc1ccc(Cl)c(Cl)c1)c1ccc(Br)cc1`, the thermal shift dTm was -0.13 °C (inactive).

As for `Cc1ccc(Nc2nc(C3CC(CC(C)C)C(=O)O3)cs2)cc1` (stereo unspecified), the thermal shift dTm is -0.09 °C (inactive).

Regarding `NC(=O)c1ccc(NC(=O)c2cccc(C(F)(F)F)c2)cc1`, the thermal shift dTm was determined as 0.7 °C.

With `O=C1OC(c2ccccc2)OC(=O)C1=Cc1ccc(-c2cccc(C(F)(F)F)c2)o1` (stereo unspecified), the thermal shift dTm is 1.07 °C (active).

On to `COc1ccc(-c2csc(NC(=O)c3ccc(Cl)s3)n2)cc1`, for which the thermal shift dTm came to 0.05 °C.

For the compound `Cc1ncc(CNc2ccc(-c3nc4ccccc4[nH]3)cc2)cn1`, the thermal shift dTm came out at 0.14 °C.

With `COc1ccc(NC(=O)c2ccoc2)cc1Cl`, the thermal shift dTm was 0.23 °C.

Take `Cc1nc(-c2cccc(NC(=O)c3cccc(F)c3)c2)cs1`: the thermal shift dTm was 3.41 °C (active).

As for `COc1ccc(-c2nnc(Nc3ccc(O)cc3)c3ccccc23)cc1`, the thermal shift dTm turned out to be 0.15 °C.

With `CCNS(=O)(=O)c1ccc(NC(=O)Nc2cc(C)ccc2OC)cc1`, the thermal shift dTm was 1.17 °C (active).

As to `O=S1(=O)CC2C(C1)N(c1cccc(C(F)(F)F)c1)C(=S)N2c1ccccc1` (stereo unspecified), the thermal shift dTm is -0.16 °C (inactive).

As for `CCOc1ccc(NC(=S)N2CCC(C(N)=O)CC2)cc1`, the thermal shift dTm is -0.13 °C (inactive).

For the compound `C=CCSC1=N/C(=C\c2ccc(-c3cccc(Cl)c3)o2)C(=O)S1`, the thermal shift dTm was determined as 0.63 °C.

Regarding `COc1cccc(NC(=O)Nc2cccc3ccccc23)c1`, the thermal shift dTm is 0.01 °C.

Consider `COc1ccc(C)cc1NC(=O)Nc1ccc(OC(F)F)c(Cl)c1`, for which the thermal shift dTm is -0.79 °C (inactive).

Turning to `COc1ccc(NC(=O)c2ccc(Cl)s2)cc1OC`, the thermal shift dTm amounted to 0.19 °C.

Turning to `CCC(=O)c1ccc(OCC(=O)Nc2ccc(NC(C)=O)cc2)cc1`, the thermal shift dTm was -0.03 °C (inactive).

As to `NC(=O)c1ccc(-c2ccc3[nH]ccc3c2)nc1`, the thermal shift dTm worked out at 0.79 °C.

In the case of `O=C(Nc1cccc(-c2ccco2)c1)C1CCN(C(=O)CCc2ccco2)CC1`, the thermal shift dTm is 1.03 °C (active).

As for `Cc1ccccc1OCc1nc(-c2cccc(NC(=O)c3ccco3)c2)no1`, the thermal shift dTm was determined as 0.57 °C.

Take `CC(=O)Nc1cccc(C(=O)Nc2ccc(Cl)cc2)c1`: the thermal shift dTm is -7.43 °C (inactive).

With `Cc1[nH]nc(-c2ccc(O)c(O)c2O)c1Oc1ccc(F)cc1`, the thermal shift dTm is -5.32 °C (inactive).

As for `CCc1sc(NC(=O)Cc2ccc(F)cc2)nc1-c1ccccc1`, the thermal shift dTm stood at 0.17 °C.

Take `CCOc1ccc2nc(NC(=O)CCCCC(=O)O)sc2c1`: the thermal shift dTm is -0.04 °C (inactive).

`CC(NC(=O)c1ccc(-c2cc(Cl)ccc2Cl)o1)c1ccccc1` (stereo unspecified): the thermal shift dTm turned out to be 0.07 °C.

On to `O=C(NC1CC(=O)N(Cc2cccc3ccccc23)C1)C(=O)c1ccccc1` (stereo unspecified), for which the thermal shift dTm was 0.23 °C.

Regarding `COc1cccc(C(=O)Nc2nc3ccc(Cl)cc3s2)c1`, the thermal shift dTm came out at 0.62 °C.

Take `O=C(Nc1nccs1)c1cccc(NC(=O)c2cc3ccccc3o2)c1`: the thermal shift dTm is 1.07 °C (active).

For the compound `Oc1ccccc1C=Nc1ccc(Cc2ccc(N=Cc3ccccc3O)c(O)c2)cc1O`, the thermal shift dTm came out at 0.01 °C.

For the compound `O=C(Nc1ccc(Cl)cc1)Nc1ccc(S(=O)(=O)Nc2ncccn2)cc1`, the thermal shift dTm is 1.03 °C (active).

With `CCCn1c(=O)[nH]c(=O)c2c(-c3cccc4ccccc34)ccnc21`, the thermal shift dTm was 0.25 °C.

For `COc1ccc2c(c1OC)C(=O)N(c1ccc(Cl)cc1)C2`, the thermal shift dTm was 0.81 °C.

Take `CCC(c1ccccc1)c1nnc(NC(=O)Nc2ccccc2F)s1` (stereo unspecified): the thermal shift dTm was found to be 0.2 °C.

For `Cc1cc(Br)cc(C)c1NC(=O)/C=C/c1ccco1`, the thermal shift dTm came to 0.52 °C.

`CCOc1ccc(Nc2nnc(C)s2)cc1`: the thermal shift dTm is 0.28 °C.

As for `Fc1ccc(-c2nc(-c3cccs3)c(-c3cccs3)[nH]2)cc1`, the thermal shift dTm was 3.34 °C (active).

As to `O=C(CCC(=O)OCc1ccc(Br)cc1)Nc1cc(C(F)(F)F)ccc1Cl`, the thermal shift dTm was 0.17 °C.

Regarding `NC(=O)c1ccc(NC(=O)C2CC2(c2ccccc2)c2ccccc2)cc1` (stereo unspecified), the thermal shift dTm was found to be 0.19 °C.

With `O=C(Nc1ccccc1C(=O)O)c1cccc(S(=O)(=O)Nc2ccccc2)c1`, the thermal shift dTm is 1.23 °C (active).

As to `CC(=O)Nc1ccc(NC(=O)CCc2nc(-c3ccccc3)no2)cc1`, the thermal shift dTm was 0.14 °C.

For the compound `COc1ccc2[nH]cc(CCNC(=O)c3ccc(NC(C)=O)cc3)c2c1`, the thermal shift dTm was 1 °C (active).

Consider `O=c1[nH]c(SCc2ccc(Cl)c(Cl)c2)nc2ccccc12`, for which the thermal shift dTm was determined as 0.11 °C.

For `COc1cccc(NC(=O)Nc2cc(C)ccc2F)c1`, the thermal shift dTm is 0 °C.

On to `COc1ccc(NC(=O)Nc2ccc(C)cc2)c(OC)c1`, for which the thermal shift dTm came to 0.2 °C.

As for `Cc1ccc2sc(-c3ccc(NC(=O)CCc4ccccc4)cc3)nc2c1`, the thermal shift dTm was 0.4 °C.

For the compound `O=c1c2ccccc2ncn1CCCOc1ccc2ccccc2c1Br`, the thermal shift dTm is 0.11 °C.

Turning to `O=S(=O)(NCCSC1CCCCC1)c1ccc(Cl)cc1`, the thermal shift dTm turned out to be 0.11 °C.

Consider `O=C(Nc1nccs1)c1ccccc1OCc1ccccc1`, for which the thermal shift dTm was 0.37 °C.

Take `O=C(Nc1nccs1)c1ccc(-c2cccc(Cl)c2Cl)o1`: the thermal shift dTm stood at 0.19 °C.

Regarding `CCOc1ccccc1C1C(C#N)=C(N)Oc2cc(N(C)C)ccc21` (stereo unspecified), the thermal shift dTm was 0.29 °C.

As to `Cc1ccc(S(=O)(=O)Nc2cccc(NC(=O)c3cccs3)c2)cc1`, the thermal shift dTm was 0.48 °C.

With `O=C(Nc1ccc2ncccc2c1)c1cccc([N+](=O)[O-])c1`, the thermal shift dTm stood at 0.53 °C.

Regarding `CC(=O)Nc1ccc(NC(=O)c2nnn(-c3cccc(Cl)c3)c2N)cc1`, the thermal shift dTm came to 0.55 °C.

For the compound `COc1ccc(NC(=O)CSCc2ccccc2C)cc1Cl`, the thermal shift dTm is 0.02 °C.

As to `CCOc1ccc(C(=O)Nc2cc(C)ccn2)cc1[N+](=O)[O-]`, the thermal shift dTm was 0.43 °C.

For the compound `Cc1ccc2[nH]cc(CCNC(=O)c3ccccc3Cl)c2c1`, the thermal shift dTm is -0.13 °C (inactive).

For the compound `Cc1ccc(NC(=O)N2CCC(Cc3ccccc3)CC2)cc1`, the thermal shift dTm amounted to 0.07 °C.

Turning to `COC(=O)c1cccc(NC(=O)c2ccc(Cl)s2)c1`, the thermal shift dTm was determined as 0.04 °C.

For the compound `O=C(Nc1cccc(-c2nc3ccccc3[nH]2)c1)C1CCCO1` (stereo unspecified), the thermal shift dTm came out at 0.02 °C.

For the compound `Cc1nc(N)sc1-c1nnc(Nc2ccccc2)s1`, the thermal shift dTm is 2.14 °C (active).

Turning to `O=C(Nc1cccc(Br)c1)C1C2C3CCC(C3)C12` (stereo unspecified), the thermal shift dTm turned out to be 0.21 °C.

As to `NC(=O)c1cn(-c2ccccc2)nc1-c1ccc(-c2ccccc2)cc1`, the thermal shift dTm is 0.07 °C.

In the case of `Cc1ccc(-c2noc(CNC(=O)c3ccc4ccccc4c3)n2)cc1`, the thermal shift dTm was -0.08 °C (inactive).

On to `Cc1cc(C)nc(NS(=O)(=O)c2ccc(NC(=O)c3cccs3)cc2)n1`, for which the thermal shift dTm was 2.92 °C (active).

Consider `Cc1ccc2cccc(OCCCCOc3ccccc3I)c2n1`, for which the thermal shift dTm is 0.77 °C.

On to `O=C(Nc1cccc(Cl)c1)N1CCC(C(O)(c2ccccc2)c2ccccc2)CC1`, for which the thermal shift dTm is 0.21 °C.

In the case of `CCCOC(=O)c1c(NC(=O)C2CC=CCC2C(=O)O)sc(C)c1-c1ccc(F)cc1` (stereo unspecified), the thermal shift dTm was found to be 0.77 °C.

Consider `O=C(NCCc1ccccc1)c1ccc(NC(=O)C2CC2)cc1`, for which the thermal shift dTm was determined as 0.04 °C.

With `O=C(c1ccncc1)c1ccc(NC(=O)c2cccs2)cc1`, the thermal shift dTm was found to be 0.05 °C.

Consider `Cc1cccc(C(=O)Nc2cccc(-c3csc(C)n3)c2)c1`, for which the thermal shift dTm was 1.13 °C (active).
